Hits are enriched below; roughly 3.2% of the tested compounds scored in any of these assays.
USP1-UAF1 inh: blocks the human USP1/UAF1 deubiquitinase complex; AID 743255; 0.23% of 390,000 active; Potency, µM (titrated, usually from 57.1 µM), without a hit: top-dose activity change, negative = inhibition, most hits filed as inhibitors; O94782; recombinant USP1/UAF1, Ub-Rhodamine cleavage fluorescence; note: potency is the fitted concentration of half-maximal effect; nearly all actives have a fitted effect of over 60% in size
Target sequence (O94782 whole entry, looked up): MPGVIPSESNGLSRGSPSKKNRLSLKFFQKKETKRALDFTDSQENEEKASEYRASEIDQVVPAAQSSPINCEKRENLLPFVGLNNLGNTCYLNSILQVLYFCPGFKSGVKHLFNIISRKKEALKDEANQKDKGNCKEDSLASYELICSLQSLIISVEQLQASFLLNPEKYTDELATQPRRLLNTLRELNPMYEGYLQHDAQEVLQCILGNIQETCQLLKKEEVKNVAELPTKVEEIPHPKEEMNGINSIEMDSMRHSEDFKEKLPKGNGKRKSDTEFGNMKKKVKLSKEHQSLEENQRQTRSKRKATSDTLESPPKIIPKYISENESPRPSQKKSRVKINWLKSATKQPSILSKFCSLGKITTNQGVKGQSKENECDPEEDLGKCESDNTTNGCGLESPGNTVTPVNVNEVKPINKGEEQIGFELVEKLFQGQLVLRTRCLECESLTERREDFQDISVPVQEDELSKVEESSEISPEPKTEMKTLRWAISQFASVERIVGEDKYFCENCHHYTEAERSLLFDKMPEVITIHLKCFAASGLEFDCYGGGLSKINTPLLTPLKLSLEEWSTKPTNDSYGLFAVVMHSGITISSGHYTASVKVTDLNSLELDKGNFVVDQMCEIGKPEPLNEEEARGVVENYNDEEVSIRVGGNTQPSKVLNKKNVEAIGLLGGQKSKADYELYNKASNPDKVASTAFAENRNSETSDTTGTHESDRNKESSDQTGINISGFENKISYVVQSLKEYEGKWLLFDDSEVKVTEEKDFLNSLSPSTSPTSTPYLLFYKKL
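USP1/UAF1 complex (1 nM) preincubated 15 min at room temperature with compound, then Ub-Rho substrate (150 nM final) added. Kinetic fluorescence at 480/540 nm over 6 reads at 60 s intervals; 50 mM HEPES pH 7.8, 0.5 mM EDTA, 0.1 mg/ml BSA, 1 mM TCEP, 0.01% Tween-20.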
USP2a block: USP2a (human) protease inhibition; Potency, µM (series often up to 38.3 µM), for the others: top-dose activity change, negative = inhibition, hits mostly inhibitors; O75604; 0.01% of 330,000 active; USP2 core, Ub-CHOP2 coupled fluorogenic reporter, 485/531;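 note: potency is the fitted concentration of half-maximal effect; plate controls were DMSO wells for no effect and full inhibition by NEM control for full effect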
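Cell-free coupled assay: 10nM USP2 core preincubated 30min RT with compound in Tris-HCl pH 8.0/CaCl2/CHAPS buffer, then 25nM Ub-CHOP2 and 25nM reporter substrate; fluorescence (Ex 485/Em 531) read after 60min RT, normalized to NEM inhibition, concentration-response curves fitted.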
GALK inhibitor: blocks human galactokinase activity | P51570 | Purified GALK, Kinase-Glo residual ATP luminescence | Potency, µM (highest dose often 57.5 µM), without a hit: top-dose activity change, negative = inhibition, hits mostly inhibitors | 0.007% of 270,000 active; note: potency is the fitted concentration of half-maximal effect
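Galactose (100 uM) and ATP (35 uM) were turned over by 5 nM GALK for 1 h at RT. Kinase-Glo Plus then converted the remaining ATP into a luminescent signal.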
VDR inhibitor: blocks the human vitamin D receptor | 0.93% of 400,000 active | Potency, µM, without a hit: max response, negative = inhibition, most hits filed as inhibitors | P11473 | AID 504847 | VDR-SRC2-3 peptide fluorescence polarization, 2 h; note: potency is the fitted concentration of half-maximal effect
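Measured by FP: displacement of SRC2-3 coactivator peptide from VDR by library compounds, following a two-hour ambient incubation.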
PLK1 PBD block: inhibitors of human PLK1 polo-box domain binding; Potency, µM, without a hit: max response, negative = inhibition, actives largely listed as inhibitors; 2.8% of 360,000 active; Plk1 PBD binding of FITC phosphopeptide, fluorescence polarization; note: potency is the fitted concentration of half-maximal effect; series mostly up to about 57 µM; nearly all actives have a fitted effect of over 65% in size
FBPA coupling cs: counter-screen for Giardia aldolase inhibitors: coupling enzyme system | coupling enzyme system counterscreen, AmpLite Red fluorescence | activity change, negative = inhibition, % at 58.2 µM, hits read low | 0.67% of 290,000 active; in the data active = activity change below about -30%
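Fluorescence at 525 nm excitation and 598 nm emission measured inhibition of the coupled detection system without aldolase. Compounds (at 57.5 uM final) were preincubated 10 min at room temperature with coupling enzyme reagent before a 20 min substrate/AmpLite Red step.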
* hit, by the source's call; ? = inconclusive; · = no result shown. Unless noted, calls come from the whole dose curve; as a rule, active = well fitted curve in the direction sought with a large enough effect; inconclusive = small, poorly fitted or top-dose-only effect, or another doubt; inactive = no such curve, though single readings can be large; an effect the other way counts as inactive or inconclusive. Unless noted, % is set by controls: 0 for no effect and ±100 for the full control effect.

SMILES | USP1-UAF1 inh | USP2a block | GALK inhibitor | VDR inhibitor | PLK1 PBD block | FBPA coupling cs
O=S(=O)(NCC(c1ccccc1)N1CCC(O)CC1)c1ccc(Cl)cc1 (stereo unspecified) | -17% | 2% | 3% | -25% | 21µM* | 0
COCCN(C(=S)Nc1ccc(OC)c(Cl)c1)C1CCN(C(C)C)CC1 | -3% | -1% | -3% | -5% | 13µM* | 0
Cc1ccc(S(=O)(=O)N2CCN(Cc3cc(=O)n4ccccc4n3)CC2)cc1C | -5% | -1% | · | -26% | -7% | ·
CCn1c(=O)n(CC)c2cc(N3CCCC3)c(NC(=O)c3ccccc3C)cc21 | -15% | 3% | 1% | -15% | -21% | 1
CCCCNC(=O)Nc1ccc(C2SCCS2)cc1 | -17% | 2% | -3% | 1% | 2% | 3
O=C(/C=C/c1ccccc1)COC(=O)c1ccccc1 | -11% | · | · | 10µM* | 0% | ·
CCCn1c(SCC(=O)Nc2c(C)cccc2CC)nnc1C(C)C | -2% | 2% | 0% | -9% | -6% | 0
Cc1nc2cnc(N(C)C)nc2n(Cc2cccs2)c1=O | · | · | · | -1% | · | 1
CCOC(=O)C(C)Sc1nc2c(c(=O)[nH]c(=O)n2C)n1C/C=C(/C)Cl (stereo unspecified) | -22% | -1% | 0% | ? | 12µM* | -1
CC(=O)c1ccc(N(C)C)c2c(N(C)C)cccc12 | -16% | 2% | 0% | 6% | -9% | -55*
S=c1[nH]c2cnc(Cl)nc2[nH]1 | -5% | · | · | ? | 24µM* | ·
Cc1c(C#N)c2ccccc2n1CC(=O)N1CCCC1 | -15% | 2% | 1% | ? | 30µM* | 1
CC(C)(C)c1csc(NC(=O)Cn2cnc3ccccc3c2=O)n1 | -20% | 1% | -1% | ? | 13µM* | 2
Cc1cccc2cc(C(c3nnnn3CC3CCCO3)N3CCCc4ccccc43)c(=O)[nH]c12 (stereo unspecified) | -8% | 0% | 11% | 7% | -6% | -1
Cn1cc(Cl)c(C(=O)NC(=S)Nc2sc3c(c2C#N)CCCCC3)n1 | 11% | -1% | -1% | ? | 12µM* | 4
CC1CC(C)CN(C(=O)Cn2ncc3c([nH]c4ccccc43)c2=O)C1 (stereo unspecified) | -14% | 1% | 0% | -24% | 24µM* | 2
O=C(CSc1nnc2c3ccccc3c3ccccc3c2n1)Nc1ccccc1F | -5% | 3% | 0% | -21% | 4% | -40*
N/C(Cc1cccc2ccccc12)=N\OC(=O)c1ccc2c(c1)OCO2 | ? | -2% | 4% | ? | 24µM* | 0
CCCNS(=O)(=O)c1cccc2cccnc12 | -26% | 5% | 3% | -4% | -12% | -8
Cc1cccc(C)c1NC(=O)Cn1c(=O)n(CCC(=O)NCc2ccc3c(c2)OCO3)c(=O)c2sccc21 | -23% | · | · | 7% | · | ·
O=C(Nc1ccc2c(c1)OCCO2)c1ccccc1F | -13% | 1% | 3% | -15% | 3µM* | 1
CC1=C/C(=C/N(C)c2ccccc2)C(=O)S1 | -24% | 3% | -2% | ? | 27µM* | 0
COc1ccc(S(=O)(=O)N2CCOC2CNC(=O)C(=O)NCCN2CCOCC2)cc1OC (stereo unspecified) | -2% | 1% | -1% | -11% | -2% | ·
CCCCN(CC)C(=O)c1cc2c(=O)n3cccc(C)c3nc2s1 | -7% | 2% | -4% | -29% | 17µM* | -2
CCCCC(=O)Nc1cc(OC)c(NC(=S)NC)cc1OC | -9% | -2% | 5% | -14% | -6% | -6
SMILES | USP1-UAF1 inh | USP2a block | GALK inhibitor | VDR inhibitor | PLK1 PBD block | FBPA coupling cs
O=C1CCC(C(=O)NCc2ccccc2)N1 (stereo unspecified) | -27% | 0% | -4% | 5% | 4% | 0
COCCNC(=O)C(C)OC(=O)c1nsc(Cl)c1Cl (stereo unspecified) | -11% | -4% | -1% | -9% | -5% | 1
Cc1cc(C)c2c(n1)SCC(=O)N2CC(=O)Nc1cccc(Cl)c1 | -12% | 1% | · | -17% | -2% | 2
CC(=O)COc1cc(C)cc2oc(=O)c(C)c(C)c12 | -10% | 0% | 4% | 3% | -8% | 2
COc1ccc(OC)c(NC(=O)CSc2nnc(CNC(=O)c3ccco3)o2)c1 | -21% | 3% | 0% | 4% | 30µM* | -3
O=C(Nc1ccc2oc(-c3ccc4ccccc4c3)nc2c1)c1ccccc1F | 1% | · | · | -1% | · | ·
O=C(CN1C(=O)/C(=C\c2ccco2)SC1=S)Nc1ccc(O)cc1C(=O)O | ? | 1% | 6% | -13% | 17µM* | ·
C=C(CN(C)C)C(=O)c1cc(OC)c(OC)cc1OC | 2% | · | · | 50µM* | 17µM* | ·
Cn1c(=S)c2[nH]c(SCCN)nc2n(C)c1=O | -8% | · | · | -21% | 27µM* | ·
O=C(CSc1n[nH]c(-c2cccnc2)n1)Nc1ccc(Br)cc1 | -13% | -6% | -1% | -8% | -15% | -1
COc1ccc(CCNCC(=O)Nc2ccc(OC(F)F)cc2)cc1 | -19% | 3% | -5% | -11% | 0% | -2
CC(=O)OCC1=C(C(=O)O)N2C(=O)[C@@H](NC(=O)Cc3ccccc3)[C@H]2SC1 | -3% | · | · | -3% | 0% | ·
CC(=O)Nc1sc(N/N=C\c2ccc(O)cc2)nc1-c1cccs1 | 1% | -1% | 0% | -23% | 27µM* | -2
O=C(COC(=O)c1cccc(OC(F)F)c1)Nc1ncccn1 | -10% | 2% | · | -16% | -13% | ·
O=C(NCc1ccccc1)NC1(C(=O)N2CCCC2)CCCCC1 | -10% | 0% | -1% | 11% | 2% | 3
Cc1ccccc1NC(=O)c1ccc(Cl)c(S(=O)(=O)N2CCCCCC2)c1 | -5% | · | · | 7% | · | ·
S=C1SCN(Cc2ccco2)CN1Cc1ccco1 | -24% | 0% | -2% | -7% | -6% | -1
CN(C)S(=O)(=O)c1cccc(C(=O)OCC(=O)Nc2ccccc2OC(F)F)c1 | -6% | 4% | 1% | ? | 27µM* | 0
OCCNC(=S)NCCc1ccccc1 | -17% | 0% | -1% | -1% | -2% | 1
O=C(NC1CCCCC1)C(=S)N1CCOCC1 | -7% | -1% | 2% | -15% | 24µM* | -2
CCc1ccc(NC(=O)C2CCN(S(=O)(=O)c3c(C)noc3/C=C/N(C)C)CC2)cc1 | -5% | -3% | 7% | -4% | -3% | ·
O=C(CN1CCC(C(=O)c2ccc(F)cc2)CC1)NCc1ccccc1F | -17% | -1% | 0% | -14% | -9% | -1
COc1ccc(CCNC(=O)Cn2c(=O)n(-c3ccc(C)c(F)c3)c(=O)c3sccc32)cc1OC | -18% | 1% | -3% | 1% | 3% | 3
